Measurements: the supplement of paper PMC6555819

What was measured:
Assay in all cases: PBM binding z-score (relative to random genomic background probes); higher = stronger binding; sequences stand for … in GC…GCGATTGACAGCGTAGAATGAAGG
[1] = test system: RARb homodimer (NR concentration 270 nM)
Procedure, shortened: (§1)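 For binding z-scores, the reference was random background probes on custom Agilent 4×180K protein-binding microarrays. These arrays were incubated 1 h with ligand-free nuclear receptor dimers in PBS pH 7.4, 2% milk, 0.02% Triton X-100, 1 mM DTT, 0.2 mg/mL BSA and 0.4 mg/ml salmon testes DNA. Fluorescence was scanned after antibody detection of each partner (one per run) and regression-normalized.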

[2] = test system: RARg:RXRa (NR concentration 270 nM, RXRa partner concentration 90 nM)
Procedure, shortened: as §1

[3] = test system: RARg homodimer (NR concentration 270 nM)
Procedure, shortened: as §1

[4] = test system: RXRa DBDmut IVT, anti-RXR (DBD mutation: RXRa K156A/R161A, NR concentration 90 nM)
Procedure, shortened: as §1

[5] = test system: RXRa homodimer (NR concentration 180 nM)
Procedure, shortened: as §1

[6] = test system: THRa:RXRa (NR concentration 90 nM, RXRa partner concentration 90 nM)
Procedure, shortened: as §1

[7] = test system: THRa homodimer (NR concentration 90 nM)
Procedure, shortened: as §1

[8] = test system: VDR homodimer (NR concentration 270 nM)
Procedure, shortened: as §1

| Sequence | PBM binding z-score [1] | PBM binding z-score [2] | PBM binding z-score [3] | PBM binding z-score [4] | PBM binding z-score [5] | PBM binding z-score [6] | PBM binding z-score [7] | PBM binding z-score [8] |
| --- | --- | --- | --- | --- | --- | --- | --- | --- |
| CGTCCAAGGTCAGAGCGGTCAGTGAATGCCGAGT | 4.33 | 5.22 | 6.15 | 2.61 | 3.84 | 3.6 | 1.54 | 2.42 |
| GCGACTCGGGCATCAGCAGGTTACCATAACTTAA | 0.226 | 0.257 | 0.0755 | -0.281 | 0.133 | 0.266 | -0.36 | -0.501 |
| CGAACTAGGTCAAGAGGTCAAAGTCCGCTTCCCG | 5.66 | 8.2 | 7.63 | 2.69 | 8.43 | 4.34 | 2.51 | 3.88 |
| CTCGAAAGGTCGGTTGAGGTGAGTTTACGGATAA | 2.53 | 2.78 | 2.96 | 1.27 | 2.12 | 4.97 | 1.31 | 2.25 |
| CCGATTAGGTTATGGGGCATTCAGGCAACGGTGA | 1.11 | 0.701 | 0.783 | 0.4 | 0.612 | 1.19 | 0.572 | 0.143 |
| CGAACTAGGTCAGAACAGGATAGTGAAGGATGAT | 1.64 | 2.44 | 3.17 | 0.707 | 1.34 | 2.39 | 0.235 | 0.187 |
| CGAACGAGGGCATGAGTTCATAGCAAATGCCGAT | 2.53 | 3.42 | 2.88 | 3.85 | 3.03 | 2.73 | 0.469 | 6.18 |
| ATCTCTAGGTAAAAGTTGAGTGAATCCCGAGGAT | 0.0614 | 0.517 | 0.653 | 0.044 | 0.435 | 0.387 | 0.0583 | -0.06 |
| TCATATAGGTAAAAGCTAGGTGAAAGTCCGATCT | 0.265 | 0.433 | 0.218 | 1.44 | 0.939 | 1.3 | 0.0247 | -0.0504 |
| AGAATGAGGTTATACGTAGATCCGGGAAGAAAGT | 0.443 | 1.39 | 0.944 | 1.78 | 1.82 | 1.94 | 0.512 | 0.912 |
| CCGAGTAGGTTAGGGGGCATTCAGGCAACGGTGA | 2.12 | 2.21 | 1.79 | 1.54 | 2.03 | 2.4 | 1.37 | 2.8 |
| GCTGCTAGGTCAACTGATGGTCTGCTAAAGCTCG | 3.12 | 4.34 | 4.87 | 1.78 | 2.91 | 2.83 | 1.02 | -0.264 |
| GATACAGGGACAAGGCCAGAGTACGCGTATTGAT | 0.843 | 0.288 | 1.06 | -0.24 | 0.00121 | 0.874 | 0.292 | 0.46 |
| CCTGCTAGGTCAATGGTCAGTTAAAGCAGCTCGC | 3.24 | 3.72 | 4.65 | 1.99 | 2.11 | 2.38 | 0.961 | 0.506 |
| ATATGTAGGTTAGATGGGGTCATTCAGACTAGGC | 3.8 | 4.06 | 2.93 | 2.39 | 5.63 | 5.15 | 3.28 | 5.95 |
| CTCGAAAGGTCGGTTGAGTTGAGTATACGGATAA | 1.34 | 2.4 | 2.35 | 1.33 | 1.81 | 3.4 | 0.44 | 1.37 |
| CGTCCAAGGTCAGAGAGGTCAGCGAATGCCGAGT | 5.53 | 6.82 | 7.65 | 3.12 | 6.52 | 4.47 | 2.86 | 5.7 |
| GGAACGAGGGCATTCGCGTTGATAGCATGGCGAT | 0.582 | 0.978 | 1.21 | 2.75 | 0.746 | 1.08 | -0.426 | 1.79 |
| TCTTGTAGATCAACAGGAGGTTACGAAAGATCGA | 0.979 | 1.06 | 0.394 | 0.347 | 1.19 | 1.5 | -0.205 | 0.0245 |
| ATATGTAGGTTAGCTGGGGTCGTTCAGACTAGGC | 1.8 | 1.66 | 1.15 | 1.08 | 2.37 | 4.63 | 1.18 | 2.29 |
| ACTATTAGTGGACTTAGGGCAACCGATACGACGC | 0.427 | 0.269 | 0.779 | 0.397 | 0.286 | 1.17 | 0.136 | 0.0269 |
| TAGCCTAAGTCAGATCGGGCCAGTATACGCTATA | -0.342 | -0.329 | -0.306 | -0.669 | -0.25 | 1.43 | -0.221 | -0.691 |
| TGAATGAGGTTACAAGATCAGGGAACGTTGCAAA | 0.458 | 1.79 | 1.52 | 0.127 | 2.26 | 2.2 | 0.329 | 0.106 |
| GCGACTGGGGCATCAGCAGGTTACCCTAACTTAA | 0.901 | 0.748 | 0.106 | -0.65 | 0.381 | 1.29 | 0.628 | -0.558 |
| CCTTACGGGTCACGAGATTATAGCACGACGAGCG | 2.95 | 5.47 | 5.3 | 1.95 | 5.8 | 2.82 | 0.216 | 0.718 |
| CCTAGCAGGCCAGGGTGACTCAAGCATTTCGCTT | 0.018 | -0.0591 | -0.113 | -0.702 | -0.00102 | 0.244 | -0.395 | -0.814 |
| CCGACTGGGGCAAAGTTTACCATACTCAGTACGA | 0.876 | 1.01 | 1.06 | 1.29 | 0.757 | 0.304 | -0.108 | 0.435 |
| TCTAGTTGGTCAAAGGTCACACAATCGAAATGCG | 5.17 | 7.33 | 7.01 | 1.98 | 8.48 | 4.11 | 2.21 | 3.09 |
